Data taken from PubChem BioAssay AID1508642 (National Center for Advancing Translational Sciences (NCATS), 2021).
In all, about 43,000 compounds went through this assay and about 200 (0.47%) were called active. Inconclusive results (about 12%) are left out. The call rests on the fitted dose curve; in most records, active means well fitted cell-killing curve with a large enough effect; inconclusive means small, poorly fitted or top-dose-only effect, or effect the other way; inactive means flat fitted curve, though single readings scatter. Shown is part of a subset that was picked to be rich in actives. Where a call stands in place of a potency, no number is given.

Experiment: Cell viability qHTS assay in S16 Pmp22-F2sN cells; further: nearly all actives have a fitted effect of over 65% in size
Settings: S16 Pmp22-F2sN Schwann cells (luciferase reporters placed in the Pmp22 gene) viability, CellTiter-Glo, 24 h; series mostly up to 57.5 µM
Description: Assay Provider: Jim Inglese Ph.D. National Center for Advancing Translational Science, National Institutes of Health, Rockville, MD CMT is a heterogeneous group of neurological disorders that affect approximately 1 in 2,500 people. In particular, the most common form of CMT, CMT1A is genetically linked to the duplication of the PMP22 gene which leads to Schwann cell overexpression, thus manifesting itself as a typical case of dose-sensitive diseases. To identify small molecule compounds that can mediate the expression of PMP22 we developed a phenotypic assay screening strategy by utilizing genome editing techniques to construct Schwann cell lines containing novel reporter technology to monitor the transcriptional or translational regulation of PMP22. For high sensitivity we use a bioluminescent reporter system embedded in the 3' UTR of the PMP22 gene (S16(c9) Pmp22-F2sN) to identify compounds that inhibit gene expression. […] We can further discriminate the effect of all transcriptionally active molecules on PMP22 translation or stability with an assay that incorporates a short NLuc peptide (HiBiT) at the C-terminus of expressed PMP22 (S16(f8) PMP22-HiBiT) allowing alpha complementation and luminescence detection of membrane-associated PMP22 protein. These assays were screened against the NCATS Sytravon Library Collection. Miniaturization of these assays to 1536-well plate format for quantitative high throughput screening (qHTS) yielded rich data sets immediately from the qHTS assay (S16(c9) Pmp22-F2sN), when compared with data from a cell viability assay (Cell TiterGlo) to identify compounds that decreased the output signals through cellular toxicity to streamline the selection process of actives for subsequent characterization using the HiBiT assay (S16(f8) PMP22-HiBiT).
Cell viability assay in S16 Pmp22-F2sN cells PROTOCOL TABLE (format as described by Inglese J, Shamu CE and Guy RK. 2007) SEQUENCE No. (e.g., 1, 2, 3, etc.); […] (e.g., Cells, Incubation, Reagent, etc.); VALUE and DESCRIPTION. 1. Cells. Add 500-1,000 cells in 4 uL in growth media (DMEM High Glucose, No Phenol Red media + 10% heat-inactivated FBS + 1% Pen/Strep supplemented media) per well into Greiner 1536-well white/solid bottom high base, TC-treated plates. 2. Compounds. Library compounds and controls added at 23nL per well, transferred by Pin Tool. 3. Incubation. Incubate plates at 37C, 5% CO2, 95% RH for 24 h. 4. Reagent. Add 3uL CellTiter-Glo per well of Greiner 1536-well plates. 5. Incubation. Incubate plates at room temperature for 15 min., protect from light. 6. Detector. FLuc luminescence measured using CCD-based camera (Viewlux). NOTES (numbers refer to Sequence numbers above; values are from representative experiments) 6. Luminescence Read: Clear filter; Exposure = 1 sec, Gain = High, Speed = Slow, Binning = 2X REFERENCES: 1. Inglese J, Shamu CE and Guy RK, Reporting data from high throughput screening of small molecule libraries, Nature Chemical Biology, 2007, 3(8): 438-441. doi.org/10.1038/nchembio0807-438 2. Yasgar A, Shinn P, Jadhav A, Auld DS, Michael S, Zheng W, Austin CP, Inglese J and Simeonov A, Compound Management for Quantitative High-Throughput Screening. J. Assoc. Lab. Auto., 2008, 13: 79-89. doi: 10.1016/j.jala.2007.12.004
Potency means the concentration at half of the fitted maximal effect.

SMILES	Potency
CCC(=O)N1CCc2cc(CNS(=O)(=O)c3ccc(Br)s3)ccc21	inactive
COc1cc2nc(SCc3ccc(F)cc3)n3nc(CCn4c(C)nc5ccccc54)nc3c2cc1OC	inactive
COc1ccc(-c2onc(C)c2C)cc1S(=O)(=O)NCc1cccs1	inactive
CC(C)(C)OC(=O)N1CCC(c2c(C(=O)NCCc3ccsc3)cnn2-c2ccc(F)cc2F)CC1	inactive
O=C(CSc1oc(-c2ccc(F)cc2)nc1S(=O)(=O)c1ccc(Br)cc1)NC1CCCCC1	inactive
COC(=O)c1ccccc1NC(=O)Cn1c(=O)n(-c2cccc(C(F)(F)F)c2)c(=O)c2c(C)c(C)sc21	inactive
CCOc1ccccc1NC(=O)Cn1c2ncccc2c(=O)n1-c1ccc(C)c(C)c1	inactive
Cc1cccc(Cn2c(CN3CCC(C(=O)NCc4ccccc4Cl)CC3)cc3ccccc32)c1	inactive
CCOc1ccc(C2C(C(=O)Nc3ccc(Cl)cc3)=C(C)Nc3nc(C(F)(F)F)nn32)cc1 (centres undefined)	inactive
Cc1ccc2c(=O)c(C(=O)c3ccc(Cl)cc3)cn(CC(=O)NC3CCCCC3)c2n1	inactive
CC(=O)c1ccc(NC(=O)COc2ccccc2-c2nc(-c3ccccc3)no2)cc1	inactive
O=C(CCc1nc(CN2CCN(S(=O)(=O)c3ccc(Br)cc3)CC2)no1)N1CCCCC1	inactive
Cc1ccc(-c2nnc(Nc3ccc(OCC(N)=O)cc3)c3ccccc23)cc1S(=O)(=O)NCC1CCCO1 (centres undefined)	inactive
O=C(Nc1nnc(C2CC(=O)N(c3ccc(Cl)cc3)C2)s1)c1ccco1 (centres undefined)	inactive
Cc1ccc(-c2nc(S(=O)(=O)c3ccc(C)cc3)c(N3CCCCCC3)o2)cc1	inactive
COc1ccc(S(=O)(=O)n2nc(C)c(S(=O)(=O)N3CCCCCC3)c2C)cc1	inactive
Cc1ccc(-c2nc(Cn3c(=O)cc(-c4ccccc4)c4c(C)nn(C)c43)c(C)o2)cc1	inactive
O=C(CCn1c(=O)c2ccccc2n(Cc2ccc(Cl)cc2)c1=O)NCc1ccc2c(c1)OCO2	inactive
COc1ccccc1CNC(=O)c1ccc(CS(=O)c2ccccc2Cl)o1 (centres undefined)	inactive
CCOc1ccc(N(Cc2ccccc2)C(=O)c2nc(S(C)(=O)=O)ncc2Cl)cc1	3.55 µM (active)
CCOc1ccccc1CNCc1c(C(=O)O)c(C)n(Cc2ccc(C)cc2)c1C	inactive
COc1ccc(-c2nc(CN3CCC(C(=O)NCCN(CC(C)C)CC(C)C)CC3)c(C)o2)cc1OC	inactive
Cc1c2cnn(-c3ccccc3)c(=O)c2c(C)n1C(C)C(=O)Nc1ccc(Br)cc1F (centres undefined)	inactive
CCCCCn1c(CCNC(=O)c2ccc(F)cc2)nc2ccccc21	inactive
